Data reported in the supplement of paper PMC6555819.

Assays:
Assay in all cases: PBM binding z-score (relative to random genomic background probes); higher = stronger binding; sequences stand for … in GC…GCGATTGACAGCGTAGAATGAAGG
[1] = system: RARb homodimer (NR concentration 270 nM)
Procedure, shortened: (§1)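 Antibodies against each partner of ligand-free nuclear receptor dimers (one per run) detected binding on custom Agilent 4×180K protein-binding microarrays after 1 h incubation. The double-stranded probes had 34-nt variable regions carrying direct-repeat seeds, single-nucleotide variants, half-site ablations and random human genomic background sequences. Binding z-scores, from regression-normalized fluorescence, use the random background probes as reference.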

[2] = system: RARg:RXRa (NR concentration 270 nM, RXRa partner concentration 90 nM)
Procedure, shortened: as §1

[3] = system: RARg homodimer (NR concentration 270 nM)
Procedure, shortened: as §1

[4] = system: RXRa DBDmut IVT, anti-RXR (DBD mutation: RXRa K156A/R161A, NR concentration 90 nM)
Procedure, shortened: as §1

[5] = system: RXRa homodimer (NR concentration 180 nM)
Procedure, shortened: as §1

[6] = system: THRa:RXRa (NR concentration 90 nM, RXRa partner concentration 90 nM)
Procedure, shortened: as §1

[7] = system: THRa homodimer (NR concentration 90 nM)
Procedure, shortened: as §1

[8] = system: VDR homodimer (NR concentration 270 nM)
Procedure, shortened: as §1

**Q.** Which results are given for CCAGACAGGTGAGAAGCTAACTCAGCCTCGATTA?
**A.** PBM binding z-score [1]: 0.0853; PBM binding z-score [2]: -0.181; PBM binding z-score [3]: 0.0316; PBM binding z-score [4]: -0.135; PBM binding z-score [5]: 0.129; PBM binding z-score [6]: 0.183; PBM binding z-score [7]: -0.194; PBM binding z-score [8]: -0.0982

**Q.** Which results are given for GCTTACGGGTCAAAGGTGATAGCATGAATAGAAT?
**A.** PBM binding z-score [1]: 2.94; PBM binding z-score [2]: 5.62; PBM binding z-score [3]: 4.21; PBM binding z-score [4]: 2.43; PBM binding z-score [5]: 7.79; PBM binding z-score [6]: 3.15; PBM binding z-score [7]: -0.0269; PBM binding z-score [8]: 1.07

**Q.** TTACCAAGGTGAAGGTCTTTGATCCCTCTGTAGA was tested. Which PBM binding z-score [1] did it give?
**A.** 0.775

**Q.** And the PBM binding z-score [2]?
**A.** 0.2

**Q.** What about the PBM binding z-score [3] of the same sequence?
**A.** 0.513

**Q.** And the PBM binding z-score [4]?
**A.** -0.154

**Q.** What about the PBM binding z-score [5] of the same sequence?
**A.** 0.759

**Q.** And the PBM binding z-score [6]?
**A.** 1.73

**Q.** And the PBM binding z-score [7]?
**A.** 0.592

**Q.** What about the PBM binding z-score [8] of the same sequence?
**A.** -0.396

**Q.** With TCTCGGAGGACACGTAGGTCAGAGCTTTCCAGAG as the sequence, how does the PBM binding z-score [1] read?
**A.** 2.65

**Q.** What about the PBM binding z-score [2] of the same sequence?
**A.** 2.17

**Q.** What about the PBM binding z-score [3] of the same sequence?
**A.** 2.67

**Q.** And the PBM binding z-score [4]?
**A.** 0.656

**Q.** What about the PBM binding z-score [5] of the same sequence?
**A.** 1.04

**Q.** And the PBM binding z-score [6]?
**A.** 2.44

**Q.** What about the PBM binding z-score [7] of the same sequence?
**A.** 0.686

**Q.** And the PBM binding z-score [8]?
**A.** 0.567

**Q.** GCAGACAGTTGAAACGCAGGTAACTCAGGGTGGC was tested. Which PBM binding z-score [1] did it give?
**A.** -0.639

**Q.** And the PBM binding z-score [2]?
**A.** 0.0568

**Q.** And the PBM binding z-score [3]?
**A.** -0.397

**Q.** What about the PBM binding z-score [4] of the same sequence?
**A.** -0.408

**Q.** And the PBM binding z-score [5]?
**A.** 0.339

**Q.** What about the PBM binding z-score [6] of the same sequence?
**A.** 0.919

**Q.** And the PBM binding z-score [7]?
**A.** -0.565

**Q.** And the PBM binding z-score [8]?
**A.** -0.832

**Q.** ATACCAAGGAGATCGTGAGGTCGTTGATACTAAC was tested. Which PBM binding z-score [1] did it give?
**A.** 0.696

**Q.** What about the PBM binding z-score [2] of the same sequence?
**A.** 0.264

**Q.** And the PBM binding z-score [3]?
**A.** 0.458

**Q.** What about the PBM binding z-score [4] of the same sequence?
**A.** 0.394

**Q.** What about the PBM binding z-score [5] of the same sequence?
**A.** 0.833

**Q.** And the PBM binding z-score [6]?
**A.** 2.37

**Q.** And the PBM binding z-score [7]?
**A.** 1.63

**Q.** And the PBM binding z-score [8]?
**A.** 3.26

**Q.** With CCTCCTAGGTCATGGTCAGCTAATCTACAGTATG as the sequence, how does the PBM binding z-score [1] read?
**A.** 3.55

**Q.** And the PBM binding z-score [2]?
**A.** 3.91

**Q.** What about the PBM binding z-score [3] of the same sequence?
**A.** 4.49

**Q.** What about the PBM binding z-score [4] of the same sequence?
**A.** 1.04

**Q.** And the PBM binding z-score [5]?
**A.** 2.93

**Q.** And the PBM binding z-score [6]?
**A.** 3.09

**Q.** And the PBM binding z-score [7]?
**A.** 1.92

**Q.** And the PBM binding z-score [8]?
**A.** 0.641

**Q.** For GATACAGGGTCAGCTGGAGGCCAGAGTATGGAAA, which PBM binding z-score [1] is on record?
**A.** 3.23

**Q.** And the PBM binding z-score [2]?
**A.** 6.73

**Q.** What about the PBM binding z-score [3] of the same sequence?
**A.** 5.23

**Q.** What about the PBM binding z-score [4] of the same sequence?
**A.** 1.38

**Q.** What about the PBM binding z-score [5] of the same sequence?
**A.** 4.35

**Q.** What about the PBM binding z-score [6] of the same sequence?
**A.** 3.16

**Q.** What about the PBM binding z-score [7] of the same sequence?
**A.** 0.136

**Q.** What about the PBM binding z-score [8] of the same sequence?
**A.** 0.57

**Q.** For TCGAGTAGGTTAGTCGGGACATTCAGCCAACATA, which PBM binding z-score [1] is on record?
**A.** 0.0324

**Q.** What about the PBM binding z-score [2] of the same sequence?
**A.** -0.106

**Q.** What about the PBM binding z-score [3] of the same sequence?
**A.** 0.0152

**Q.** What about the PBM binding z-score [4] of the same sequence?
**A.** 0.327

**Q.** What about the PBM binding z-score [5] of the same sequence?
**A.** 0.107

**Q.** And the PBM binding z-score [6]?
**A.** 1.39

**Q.** And the PBM binding z-score [7]?
**A.** 0.328

**Q.** What about the PBM binding z-score [8] of the same sequence?
**A.** 0.0666

**Q.** Which results are given for GGAACGAGGGCAAGTTGCTAGCAGAGTTTGATGG?
**A.** PBM binding z-score [1]: 1.37; PBM binding z-score [2]: 1.23; PBM binding z-score [3]: 2.1; PBM binding z-score [4]: 2.26; PBM binding z-score [5]: 0.745; PBM binding z-score [6]: 0.911; PBM binding z-score [7]: -0.229; PBM binding z-score [8]: 1.44

**Q.** Which results are given for CGTCCAAGGTCAGAGAGTTCAGTGAATGCCGAGT?
**A.** PBM binding z-score [1]: 4.39; PBM binding z-score [2]: 5.25; PBM binding z-score [3]: 6.4; PBM binding z-score [4]: 3.78; PBM binding z-score [5]: 4.59; PBM binding z-score [6]: 3.62; PBM binding z-score [7]: 2; PBM binding z-score [8]: 7.94

**Q.** TCTTGTAGATCAACAGGAGGTTAGGAAAGATCGA was tested. Which PBM binding z-score [1] did it give?
**A.** 0.164

**Q.** And the PBM binding z-score [2]?
**A.** 0.361

**Q.** And the PBM binding z-score [3]?
**A.** 0.196

**Q.** And the PBM binding z-score [4]?
**A.** 0.233

**Q.** And the PBM binding z-score [5]?
**A.** 0.348

**Q.** And the PBM binding z-score [6]?
**A.** 0.437

**Q.** And the PBM binding z-score [7]?
**A.** -0.828

**Q.** What about the PBM binding z-score [8] of the same sequence?
**A.** -0.458

**Q.** What does the source list for CCTACTAGGTCAATGGTCAGCTAAAGCAGCTCGC?
**A.** PBM binding z-score [1]: 3.28; PBM binding z-score [2]: 3.39; PBM binding z-score [3]: 4.16; PBM binding z-score [4]: 1.71; PBM binding z-score [5]: 2.26; PBM binding z-score [6]: 2.47; PBM binding z-score [7]: 0.868; PBM binding z-score [8]: 0.437

**Q.** Which PBM binding z-score [1] does the source give for TCATATAGGTAAATCCTAGGTGAAAGTCCGATCT here?
**A.** 0.18

**Q.** What about the PBM binding z-score [2] of the same sequence?
**A.** 0.491

**Q.** And the PBM binding z-score [3]?
**A.** 0.396

**Q.** What about the PBM binding z-score [4] of the same sequence?
**A.** 1.37

**Q.** What about the PBM binding z-score [5] of the same sequence?
**A.** 0.983

**Q.** And the PBM binding z-score [6]?
**A.** 1.96

**Q.** And the PBM binding z-score [7]?
**A.** 0.368

**Q.** What about the PBM binding z-score [8] of the same sequence?
**A.** -0.253

**Q.** How did the PBM binding z-score [1] turn out when AATATTAGTTGACTTAGGGCAACCGATACGACGC was run?
**A.** 0.918

**Q.** And the PBM binding z-score [2]?
**A.** 0.615

**Q.** And the PBM binding z-score [3]?
**A.** 0.87

**Q.** What about the PBM binding z-score [4] of the same sequence?
**A.** 0.532

**Q.** What about the PBM binding z-score [5] of the same sequence?
**A.** 0.76

**Q.** And the PBM binding z-score [6]?
**A.** 1.44

**Q.** What about the PBM binding z-score [7] of the same sequence?
**A.** 0.572

**Q.** What about the PBM binding z-score [8] of the same sequence?
**A.** 0.87

**Q.** What does the source list for TCTTGTAGATCAGCAGGTTAAGAAAGCTGGCCAA?
**A.** PBM binding z-score [1]: -0.155; PBM binding z-score [2]: -0.199; PBM binding z-score [3]: -0.355; PBM binding z-score [4]: 0.476; PBM binding z-score [5]: 0.261; PBM binding z-score [6]: -0.0256; PBM binding z-score [7]: -0.621; PBM binding z-score [8]: -0.371

**Q.** Which PBM binding z-score [1] does the source give for GCTGCTAGGTCAGCTGATGGTCAGCTAAAGCTCG here?
**A.** 2.88

**Q.** And the PBM binding z-score [2]?
**A.** 3.97

**Q.** What about the PBM binding z-score [3] of the same sequence?
**A.** 4.38

**Q.** What about the PBM binding z-score [4] of the same sequence?
**A.** 0.423

**Q.** What about the PBM binding z-score [5] of the same sequence?
**A.** 0.813

**Q.** What about the PBM binding z-score [6] of the same sequence?
**A.** 1.83

**Q.** What about the PBM binding z-score [7] of the same sequence?
**A.** -0.0581

**Q.** What about the PBM binding z-score [8] of the same sequence?
**A.** -1.09
